Consider 14 molecules from PubChem BioAssay (NCI).

This is part of a sample that, as a whole, favours compounds with a hit. Of some 83,000 tested, about 20% had one in any assay.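 Cells were grown in 96-well plates and exposed to the test compound at a single concentration for 48 hours; results are reported as percent growth, with values below 10 considered active.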 Unmarked numbers belong to inactive results. Active and inactive are the calls of the source.

Some test systems named below: SR leukemia; RPMI-8226 leukemia; OVCAR-8 ovarian; OVCAR-5 ovarian; OVCAR-4 ovarian; SK-OV-3 ovarian; IGROV1 ovarian; OVCAR-3 ovarian; HS 578T breast; NCI/ADR-RES ovarian.
Holding throughout (experiment): NCI-60 one-dose screen, 48 h (100 = growth as untreated, 0 = no growth, -100 = all killed)
Common to all, as to conditions: 10 µM

With `O=NN(CCCl)C(=O)Nc1ccc(NC(=O)N(CCCl)N=O)cc1`, the growth in the experiment with SR leukemia was 2.28% (active); in the experiment on RPMI-8226 leukemia it was 100%; with OVCAR-8 ovarian, 93%; with OVCAR-5 ovarian, 95.2%; in the experiment with OVCAR-4 ovarian, 93.7%; with SK-OV-3 ovarian, 105%. Besides, the growth with IGROV1 ovarian is 85.9%; in the experiment with OVCAR-3 ovarian, 111%; in the experiment on HS 578T breast it was 104%; in the experiment on NCI/ADR-RES ovarian, 98.7%.

As for `O=c1oc2c3ccc4cnccc4c3[nH]c2c2ccccc12`, the growth is -51.3% (active) with SR leukemia; -21.8% (active) in the experiment on RPMI-8226 leukemia; 24.3% with OVCAR-8 ovarian; 46.8% in the experiment on OVCAR-5 ovarian; 25.2% in the experiment with OVCAR-4 ovarian; 89.1% with SK-OV-3 ovarian. Also, the growth in the experiment on IGROV1 ovarian is 21.2%; in the experiment on OVCAR-3 ovarian, 38.2%; with HS 578T breast, 68.1%; in the experiment with NCI/ADR-RES ovarian it was 71.5%.

For the molecule `N#Cc1c2c([nH]c(=O)c1C(N)=O)CCCCC2`, the growth in the experiment on SR leukemia is 108%; in the experiment with RPMI-8226 leukemia, 103%; in the experiment on OVCAR-8 ovarian, 102%; with OVCAR-5 ovarian, 97.2%; in the experiment with OVCAR-4 ovarian it was 116%; in the experiment with SK-OV-3 ovarian, 91.6%. Further, the growth in the experiment with IGROV1 ovarian is 102%; with OVCAR-3 ovarian it was 113%; in the experiment on HS 578T breast it was 91.4%; in the experiment on NCI/ADR-RES ovarian, 111%.

`CC(C)/C(=N/O)c1ccccc1`: the growth in the experiment on SR leukemia was 107%; with RPMI-8226 leukemia it was 111%; in the experiment with OVCAR-8 ovarian, 110%; in the experiment on OVCAR-5 ovarian, 103%; in the experiment with OVCAR-4 ovarian it was 111%; in the experiment with SK-OV-3 ovarian it was 122%. The growth with IGROV1 ovarian is 118%; with OVCAR-3 ovarian, 130%; in the experiment on HS 578T breast, 118%; in the experiment on NCI/ADR-RES ovarian it was 107%.

`COc1ccc(-c2ccc(-c3ccc(C(=N)N)c(F)c3)s2)cc1`: the growth in the experiment on SR leukemia is -21.2% (active); in the experiment with RPMI-8226 leukemia, -65.6% (active); in the experiment with OVCAR-8 ovarian, -48.7% (active); with OVCAR-5 ovarian, -91.7% (active); with OVCAR-4 ovarian, -67.9% (active); with SK-OV-3 ovarian, -93.8% (active). Further, the growth with IGROV1 ovarian is -62.7% (active); in the experiment with OVCAR-3 ovarian, -96% (active); with HS 578T breast, -54.3% (active); in the experiment on NCI/ADR-RES ovarian it was -51.3% (active).

Take `COc1cc(-c2n/c(=C\c3c(O)[nH]c4ccccc34)cc3c2=Nc2ccccc2-3)cc(OC)c1OC`: the growth with SR leukemia is 8.26% (active); in the experiment with RPMI-8226 leukemia, 25.5%; with OVCAR-8 ovarian it was 11.3%; in the experiment with OVCAR-5 ovarian it was 46.4%; in the experiment with OVCAR-4 ovarian, 26.8%; with SK-OV-3 ovarian it was -9.66% (active). Moreover, the growth was 44.3% in the experiment with IGROV1 ovarian, -16.6% (active) in the experiment on OVCAR-3 ovarian, 3.83% (active) in the experiment with HS 578T breast and 4.78% (active) in the experiment with NCI/ADR-RES ovarian.

In the case of `CCOC(=O)C1=C(Nc2ccc(OC)cc2)C(N)=NC1=N`, the growth was 4.05% (active) with SR leukemia; 24.7% with RPMI-8226 leukemia; 54.5% in the experiment with OVCAR-8 ovarian; 65.6% with OVCAR-5 ovarian; 59.8% in the experiment on OVCAR-4 ovarian; 34.1% with SK-OV-3 ovarian. The growth was 65% with IGROV1 ovarian, 17% in the experiment on OVCAR-3 ovarian, 48.5% with HS 578T breast and 28.4% in the experiment on NCI/ADR-RES ovarian.

`CCCc1ccnc(NS(=O)(=O)c2ccc(N)cc2)n1`: the growth with SR leukemia was 72.2%; in the experiment on RPMI-8226 leukemia it was 41.4%; with OVCAR-8 ovarian, 75.2%; with OVCAR-5 ovarian it was 117%; in the experiment with OVCAR-4 ovarian it was 54.7%; in the experiment on SK-OV-3 ovarian, 95.9%. The growth was 96.4% with IGROV1 ovarian, 73.5% in the experiment on OVCAR-3 ovarian, 82% in the experiment on HS 578T breast and 112% in the experiment with NCI/ADR-RES ovarian.

For the molecule `Cc1noc(C)c1-c1ccc2nc(NC(=O)[C@H]3CCN(C#N)C3)cn2c1`, the growth was 42.3% with SR leukemia; 97.2% in the experiment on RPMI-8226 leukemia; 91.6% with OVCAR-8 ovarian; 92.7% with OVCAR-5 ovarian; 63.9% in the experiment with OVCAR-4 ovarian; 103% in the experiment on SK-OV-3 ovarian. The growth was 82.2% in the experiment on IGROV1 ovarian, 71.7% in the experiment with OVCAR-3 ovarian, 84.4% in the experiment on HS 578T breast and 95.8% in the experiment with NCI/ADR-RES ovarian.

In the case of `COc1cc2c3c(cccc3c1)C(=O)N(CCN1CCCC1)C2=O`, the growth is 2.44% (active) in the experiment with SR leukemia; 12.2% in the experiment with RPMI-8226 leukemia; 6.43% (active) in the experiment with OVCAR-8 ovarian; 34.1% with OVCAR-5 ovarian; 21.6% in the experiment with OVCAR-4 ovarian; 34.1% in the experiment on SK-OV-3 ovarian. The growth was 23.5% with IGROV1 ovarian, 0.462% (active) in the experiment with OVCAR-3 ovarian, 27.1% in the experiment on HS 578T breast and 13% with NCI/ADR-RES ovarian.

Regarding `CC(=O)/C(=C\c1ccc(Cl)cc1)c1ccccc1`, the growth was 6.01% (active) in the experiment on SR leukemia; 19% in the experiment on RPMI-8226 leukemia; 15.2% in the experiment with OVCAR-8 ovarian; 51.5% in the experiment on OVCAR-5 ovarian; 57.7% with OVCAR-4 ovarian; 39.1% in the experiment with SK-OV-3 ovarian. In addition, the growth in the experiment with IGROV1 ovarian was 28.5%; in the experiment with OVCAR-3 ovarian, -8.06% (active); in the experiment on HS 578T breast it was 23.8%; in the experiment on NCI/ADR-RES ovarian, 30.7%.

`COc1ccc(-c2nc(NC(=O)CS(=O)(=O)c3ccc(F)cc3)sc2C)cc1`: the growth with SR leukemia is 32.5%; with RPMI-8226 leukemia, -0.965% (active); in the experiment on OVCAR-8 ovarian, 74%; with OVCAR-5 ovarian it was 95.4%; with OVCAR-4 ovarian, 69.8%; in the experiment with SK-OV-3 ovarian, 73.6%. The growth with IGROV1 ovarian was 54.5%; in the experiment on OVCAR-3 ovarian, 56%; in the experiment on HS 578T breast, 79.5%; with NCI/ADR-RES ovarian, 50.6%.

As to `O=C(CCl)N1c2ccccc2Sc2ccc3ccccc3c21`, the growth in the experiment on SR leukemia was -11.4% (active); with RPMI-8226 leukemia, -47.3% (active); in the experiment with OVCAR-8 ovarian, -24.2% (active); in the experiment on OVCAR-5 ovarian it was 21%; in the experiment on OVCAR-4 ovarian it was -41.9% (active); in the experiment on SK-OV-3 ovarian, 17.6%. Besides, the growth with IGROV1 ovarian is -71.2% (active); in the experiment on OVCAR-3 ovarian, -82.5% (active); in the experiment on HS 578T breast it was -0.68% (active); in the experiment on NCI/ADR-RES ovarian, -25.8% (active).

`COc1cccc2c1C(=O)c1c(O)c3c(c(O)c1C2=O)C[C@@](O)(C(=O)COC(=O)c1cccnc1)C[C@@H]3OC1CC(N)C(O)C(C)O1` (stereo not given in full): the growth with SR leukemia is 3.07% (active); in the experiment with RPMI-8226 leukemia it was -29% (active); in the experiment on OVCAR-8 ovarian, -15.8% (active); with OVCAR-5 ovarian it was 6.95% (active); in the experiment on OVCAR-4 ovarian it was 0.907% (active); in the experiment with SK-OV-3 ovarian, 22.5%. Further, the growth in the experiment on IGROV1 ovarian was -12.4% (active); in the experiment with OVCAR-3 ovarian, -9.51% (active); in the experiment on HS 578T breast, -12.8% (active); in the experiment on NCI/ADR-RES ovarian it was 57%.
